Experimental findings from PubChem BioAssay (NCI) are described below.

A short description of experiment [1]: NCI Yeast Anticancer Drug Screen. Data for the rad50 strain (AID 155).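 Note: 0% = growth of vehicle-only cultures of the same strain.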 To be noted: S. cerevisiae rad50 strain growth inhibition, active compounds read high. In a few lines: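 Yeast carrying a defined DNA repair defect were exposed to test compounds, and growth was compared with vehicle-treated controls to give percent inhibition.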
Experiment [2] is described as follows: NCI Yeast Anticancer Drug Screen. Data for the mec2-1 strain (AID 157). Particulars: S. cerevisiae mec2-1 strain, active compounds read high. In a few lines:
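Test agents were screened against the mec2-1 yeast strain, with defined DNA repair or cell cycle alteration. Growth was scored as inhibition against vehicle-only controls.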

A short description of experiment [3]: NCI Yeast Anticancer Drug Screen. Data for the sgs1 mgt1 strain (AID 161).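 Note: 0% = growth of cultures given vehicle only.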 Particulars: S. cerevisiae sgs1 mgt1 strain, active compounds read high. In a few lines: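 Test agents were incubated with a DNA-repair-mutant yeast strain. Growth was then read and compared against vehicle-treated controls.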
The nature of experiment [4]: NCI Yeast Anticancer Drug Screen. Data for the cln2 rad14 strain (AID 165).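 Note: 0% = growth equal to vehicle treated cultures.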 To be noted: S. cerevisiae cln2 rad14 strain, active compounds read high. In a few lines: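 Growth of compound-exposed yeast (cln2 rad14 genotype) measured and expressed as inhibition relative to vehicle.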
Experiment [5] is described as follows: NCI Yeast Anticancer Drug Screen. Data for the bub3 strain (AID 167). To be noted: S. cerevisiae bub3 mutant strain, active compounds read high. The gist of the method:
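Compounds were applied to a genetically altered yeast strain carrying a cell-cycle control defect. Growth inhibition was scored against vehicle-treated controls.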

The nature of experiment [6]: NCI Yeast Anticancer Drug Screen. Data for the mlh1 rad18 strain (AID 175). Particulars: S. cerevisiae mlh1 rad18 strain growth inhibition, active compounds read high. The gist of the method:
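In this whole-cell yeast screen, a strain with altered DNA damage repair is challenged with compound, and its growth is measured against matched vehicle-treated controls.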

Setting [7] is: at 5.0 µM (retest, dose inferred, filed as 0.5).
The mark [8] stands for this setting: at 50.0 µM (retest, dose inferred, filed as 5.0).

About 79,000 compounds went through this panel and 15% of them were active in at least one assay; those are over-represented in the sample as a whole. Values without a mark were called inactive. Active and inactive are the calls of the source. Cut-off read from the data, not from the text of the source: active = growth inhibition above about 70%; inactive = the rest.

Consider `C[C@@H]1CCC([C@@H](C)[C@H]2CC[C@H]3[C@@H]4CC[C@H]5C[C@@H](O)CC[C@]5(C)[C@H]4CC[C@]23C)=NC1`, for which the growth inhibition in experiment [1] (setting [7]) was 73% (active); in experiment [1] (setting [8]), 98% (active); in experiment [1] (at 50.0 µM), 87.5% (active); in experiment [2] (setting [7]) it was 60%; in experiment [2] (setting [8]) it was 98% (active); in experiment [2] (at 50.0 µM), 89% (active). The growth inhibition in experiment [3] (setting [7]) is 90% (active); in experiment [3] (setting [8]), 99% (active); in experiment [3] (at 50.0 µM) it was 91.6% (active); in experiment [4] (setting [7]) it was 60%; in experiment [4] (setting [8]), 98% (active); in experiment [4] (at 50.0 µM), 88.7% (active). The growth inhibition is 84% (active) in experiment [5] (setting [7]); 98% (active) in experiment [5] (setting [8]); 88.5% (active) in experiment [5] (at 50.0 µM); 95% (active) in experiment [6] (setting [7]); 98% (active) in experiment [6] (setting [8]); 89% (active) in experiment [6] (at 50.0 µM).

Take `Cc1cc(=O)oc2cc(O)cc(O)c12`: the growth inhibition is 0% in experiment [1] (setting [7]); -1% in experiment [1] (setting [8]); 16.5% in experiment [1] (at 50.0 µM); -4% in experiment [2] (setting [7]); -2% in experiment [2] (setting [8]); -8.95% in experiment [2] (at 50.0 µM). The growth inhibition in experiment [3] (setting [7]) was -11%; in experiment [3] (setting [8]), -4%; in experiment [3] (at 50.0 µM), -8.8%; in experiment [4] (setting [7]), 0%; in experiment [4] (setting [8]), -11%; in experiment [4] (at 50.0 µM) it was -18.6%. Besides, the growth inhibition in experiment [5] (setting [7]) is -3%; in experiment [5] (setting [8]), 6%; in experiment [5] (at 50.0 µM), -14.7%; in experiment [6] (setting [7]), -5%; in experiment [6] (setting [8]), 1%; in experiment [6] (at 50.0 µM), 6.8%.

On to `O=[N+]([O-])c1ccc2c(c1)Cc1ccccc1-2`, for which the growth inhibition in experiment [1] (setting [7]) is 15%; in experiment [1] (setting [8]) it was -11%; in experiment [1] (at 50.0 µM) it was 63.5%; in experiment [2] (setting [7]), -10%; in experiment [2] (setting [8]) it was -25%; in experiment [2] (at 50.0 µM) it was 9.35%. Also, the growth inhibition in experiment [3] (setting [7]) was 8%; in experiment [3] (setting [8]) it was 5%; in experiment [3] (at 50.0 µM), 25.2%; in experiment [4] (setting [7]), -2%; in experiment [4] (setting [8]), -20%; in experiment [4] (at 50.0 µM), -13.5%. The growth inhibition was 0% in experiment [5] (setting [7]); -59% in experiment [5] (setting [8]); -17.2% in experiment [5] (at 50.0 µM); 20% in experiment [6] (setting [7]); 2% in experiment [6] (setting [8]); 67.2% in experiment [6] (at 50.0 µM).

`Cc1nnc(N/N=C/c2ccc([N+](=O)[O-])o2)[nH]c1=O`: the growth inhibition in experiment [1] (setting [7]) was -5%; in experiment [1] (setting [8]), 36%; in experiment [1] (at 50.0 µM), 59.1%; in experiment [2] (setting [7]) it was 6%; in experiment [2] (setting [8]) it was 68%; in experiment [2] (at 50.0 µM) it was 65.2%. The growth inhibition was -2% in experiment [3] (setting [7]); 75% (active) in experiment [3] (setting [8]); 47.5% in experiment [3] (at 50.0 µM); 6% in experiment [4] (setting [7]); 42% in experiment [4] (setting [8]); 85.2% (active) in experiment [4] (at 50.0 µM). Besides, the growth inhibition was -9% in experiment [5] (setting [7]); 62% in experiment [5] (setting [8]); 81% (active) in experiment [5] (at 50.0 µM); 8% in experiment [6] (setting [7]); 80% (active) in experiment [6] (setting [8]); 71% (active) in experiment [6] (at 50.0 µM).

Turning to `CCC1C[N+]2=C(c3cc(OC)c(OC)cc3CC2)c2c1cc1n2CCc2cc(OC)c(OC)cc2-1` (centres undefined), the growth inhibition is 99% (active) in experiment [1] (setting [7]); 99% (active) in experiment [1] (setting [8]); 93% (active) in experiment [1] (at 50.0 µM); 100% (active) in experiment [2] (setting [7]); 99% (active) in experiment [2] (setting [8]); 94.8% (active) in experiment [2] (at 50.0 µM). The growth inhibition was 99% (active) in experiment [3] (setting [7]); 99% (active) in experiment [3] (setting [8]); 94.5% (active) in experiment [3] (at 50.0 µM); 96% (active) in experiment [4] (setting [7]); 99% (active) in experiment [4] (setting [8]); 92.8% (active) in experiment [4] (at 50.0 µM). The growth inhibition in experiment [5] (setting [7]) is 99% (active); in experiment [5] (setting [8]) it was 99% (active); in experiment [5] (at 50.0 µM), 93.5% (active); in experiment [6] (setting [7]), 97% (active); in experiment [6] (setting [8]) it was 99% (active); in experiment [6] (at 50.0 µM), 93.6% (active).

`O=C1C=CC(O)=CC1=P(c1ccccc1)(c1ccccc1)c1ccccc1`: the growth inhibition was 2% in experiment [1] (setting [7]); 11% in experiment [1] (setting [8]); 48.1% in experiment [1] (at 50.0 µM); -1% in experiment [2] (setting [7]); 6% in experiment [2] (setting [8]); -8.55% in experiment [2] (at 50.0 µM). In addition, the growth inhibition in experiment [3] (setting [7]) is -1%; in experiment [3] (setting [8]), 2%; in experiment [3] (at 50.0 µM), 47.5%; in experiment [4] (setting [7]), -2%; in experiment [4] (setting [8]) it was -3%; in experiment [4] (at 50.0 µM) it was 7.4%. Also, the growth inhibition in experiment [5] (setting [7]) was -4%; in experiment [5] (setting [8]), 2%; in experiment [5] (at 50.0 µM), 25.9%; in experiment [6] (setting [7]), 3%; in experiment [6] (setting [8]) it was 8%; in experiment [6] (at 50.0 µM), 34.5%.

For the compound `Cn1ccc(=Nc2ccc(NC(=O)c3ccc(N=c4ccn(C)c5ccc([N+](=O)[O-])cc45)cc3)cc2)cc1`, the growth inhibition in experiment [1] (setting [7]) is 86% (active); in experiment [1] (setting [8]), 98% (active); in experiment [1] (at 50.0 µM), 79.7% (active); in experiment [2] (setting [7]), 80% (active); in experiment [2] (setting [8]), 98% (active); in experiment [2] (at 50.0 µM), 87.4% (active). Besides, the growth inhibition in experiment [3] (setting [7]) was 92% (active); in experiment [3] (setting [8]) it was 98% (active); in experiment [3] (at 50.0 µM) it was 87.3% (active); in experiment [4] (setting [7]), 83% (active); in experiment [4] (setting [8]), 96% (active); in experiment [4] (at 50.0 µM), 76.6% (active). Moreover, the growth inhibition in experiment [5] (setting [7]) was 93% (active); in experiment [5] (setting [8]), 99% (active); in experiment [5] (at 50.0 µM), 87.5% (active); in experiment [6] (setting [7]), 72% (active); in experiment [6] (setting [8]), 95% (active); in experiment [6] (at 50.0 µM) it was 84.8% (active).

Take `COc1ccc(OC)c(Cc2cnc3nc(N)nc(N)c3c2C)c1`: the growth inhibition in experiment [1] (setting [7]) is 21%; in experiment [1] (setting [8]), 35%; in experiment [1] (at 50.0 µM) it was 67.5%; in experiment [2] (setting [7]), 18%; in experiment [2] (setting [8]), 74% (active); in experiment [2] (at 50.0 µM), 19.7%. Also, the growth inhibition in experiment [3] (setting [7]) was 12%; in experiment [3] (setting [8]), 36%; in experiment [3] (at 50.0 µM), 41.5%; in experiment [4] (setting [7]), 9%; in experiment [4] (setting [8]), 19%; in experiment [4] (at 50.0 µM), 6.45%. Besides, the growth inhibition was 13% in experiment [5] (setting [7]); 19% in experiment [5] (setting [8]); 29.1% in experiment [5] (at 50.0 µM); 18% in experiment [6] (setting [7]); 23% in experiment [6] (setting [8]); -1.5% in experiment [6] (at 50.0 µM).
